D3 antag = antagonists of human D3 dopamine receptor | P35462 | D3R cells, DiscoveRx beta-arrestin luminescence, antagonist mode; hits give low values | max response, negative = inhibition, % | actives 2.5% (n = 360,000) | AID 652054; in the data active = max response below about -50%; note: % is set by controls: 0 for no effect and ±100 for the full control effect
Target sequence (P35462 whole entry, looked up): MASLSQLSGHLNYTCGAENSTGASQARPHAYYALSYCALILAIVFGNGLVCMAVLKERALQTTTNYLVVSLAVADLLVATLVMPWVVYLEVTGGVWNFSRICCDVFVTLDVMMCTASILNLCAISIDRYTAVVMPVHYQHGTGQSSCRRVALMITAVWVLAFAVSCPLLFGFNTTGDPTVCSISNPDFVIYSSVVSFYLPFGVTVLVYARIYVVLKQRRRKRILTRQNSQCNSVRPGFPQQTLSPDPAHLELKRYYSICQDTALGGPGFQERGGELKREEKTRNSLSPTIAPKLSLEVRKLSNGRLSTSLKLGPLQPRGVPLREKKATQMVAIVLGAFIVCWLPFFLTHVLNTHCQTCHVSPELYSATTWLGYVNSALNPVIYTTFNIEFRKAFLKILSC
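Cells plated overnight at 1500 cells/well, then exposed to library compounds with dopamine controls for 90 minutes at 37 degrees C. DiscoveRx reagent added for 30–60 minutes at room temperature; luminescence read, quantitative HTS format.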
D1 antag = antagonists of human D1 dopamine receptor; P21728; HEK293 TREx D1 cells, calcium flux, dopamine EC80; hits give low values; activity change, negative = inhibition, % at 10 µM; actives 3.2% (n = 360,000); in the data active = activity change below about -30%; note: % is set by controls: 0 for no effect and ±100 for the full control effect
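Cells carrying a force-coupled, tetracycline-inducible human D1 receptor report calcium flux. Each well gets a 10 s baseline, compound with 180 s monitoring, then an EC80 dopamine stimulus with a second 180 s kinetic read.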
D3 ag = agonists of human D3 dopamine receptor; D3R DiscoveRx beta-arrestin cells, luminescence, 90 min; max activation, %; actives 0.58% (n = 410,000); AID 652048; in the data active = max activation above about 30%; note: 0% is about no effect
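Agonist mode: compounds and dopamine controls were applied to plated cells for 90 min at 37 degrees C after an overnight attachment at 1500 cells/well. Luminescent read-out followed 30 - 60 minutes at room temperature with DiscoveRx detection reagent.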
D1 PAM = potentiators of human D1 dopamine receptor | HEK293 TREx D1 cells, calcium flux, dopamine EC20 potentiation | actives 0.036% (n = 360,000) | P21728 | potentiation, % at 10 µM | AID 504651; in the data active = potentiation above about 30%; note: 0% is about no effect
D1 ag = human D1 receptor agonism. P21728. HEK293 T-REx D1 cells, calcium flux, agonist mode. actives 1% (n = 360,000). activation, % at 2 µM; in the data active = activation above about 30%; note: 0% is about no effect
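Agonism was scored from calcium flux recorded over 180 s (1 read/s) after pintool compound addition, following a 10-cycle baseline. Cells were inducible force-coupled HEK293 TREx D1, plated overnight at 30 C and loaded with no-wash calcium dye.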
* = called active by the depositor; ? = inconclusive; nt = no result shown; ! = not confirmed by another sample. The list is not random: actives were taken first. Their share in the collection is about 6.1%.

SMILES | D3 antag | D1 antag | D3 ag | D1 PAM | D1 ag
O=C(Nc1ccc(OC(F)(F)F)cc1)N1CCN(c2ccnc3cc(Cl)ccc23)CC1 | -16 | -41* | 6 | -12 | 10
COc1ccccc1N1CCN(CC(=O)c2c(N)n(C)c(=O)n(C)c2=O)CC1 | -7 | 9 | -4 | -2 | -1
Nc1ncnc2c1ncn2[C@@H]1O[C@H](CNC(=O)[C@@H]2CCCN2S(=O)(=O)c2ccc(F)cc2)[C@@H](O)[C@H]1O | 0 | nt | 37* | nt | nt
O=C(C[C@@H]1C/C=C\C[C@@H](Cc2ccc(F)cc2)C(=O)OC[C@@H]2CCCN2C1=O)N[C@H](CO)Cc1ccccc1 | -1 | nt | -5 | nt | nt
COc1cc(S(=O)(=O)N2CCOCC2)ccc1NC(=O)COC(=O)CC12CC3CC(CC(C3)C1)C2 | -53* | -7 | -6 | -2 | 2
CCc1c(C)nc2cc(-c3cc(OC)cc(OC)c3)nn2c1N1CCCC1 | 10 | -6 | 31* | 1 | 12
CN(/N=C/c1ccc(-c2ccc([N+](=O)[O-])cc2)o1)c1ccccc1 | 10 | -67* | -1 | 10 | 234*
O=C(NC1CC(=O)N(c2ccc(Cl)cc2)C1)C(=O)c1c[nH]c2ccccc12 (stereo unspecified) | nt | nt | -2 | -2 | 0
CN(CCOc1ccc(Cl)c(Cl)c1)Cc1ccccc1 | -93* | 2 | -24 | 2 | 1
O=C(/C=C/c1ccc(F)cc1)NC(=S)NNC(=O)[C@H]1C[C@@H]1c1ccccc1 | -12 | -2 | -7 | 2 | 8
Cc1ccc(S(=O)(=O)Nc2nc3n(n2)C(c2ccc(F)cc2)C=C(c2ccccc2)N3)cc1 (stereo unspecified) | nt | -11 | 39* | 1 | 0
O=[N+]([O-])c1cc(Cl)c2cccnc2c1O | 1 | -12 | 13 | -3 | 30*
CCN1C(C(=O)c2ccccc2)=C(OC(=O)COc2ccc(C)cc2)c2ccccc2S1(=O)=O | nt | 2 | -20 | 0 | 0
Cc1ccc(NC(=S)N(CCCN2CCN(C)CC2)Cc2cccs2)cc1C | -23 | 5 | -34 | 9 | 6
Cc1ccc(-c2nnc(SCCOc3ccccc3)o2)cc1 | nt | 2 | 2 | 3 | 81*
CCCOc1cccc(C2c3c(oc4ccccc4c3=O)C(=O)N2c2nncs2)c1 (stereo unspecified) | nt | -7 | 56* | -3 | 22
COc1ccccc1/C=C/C(=O)c1ccc(Cl)cc1 | -7 | -36* | -50 | -6 | 12
CCCc1nnc(SCC(=O)N2CCCCC2C)n1CC1CCCO1 (stereo unspecified) | -65* | -7 | 2 | -4 | 3
CC(=O)c1cccc(-c2ccc3c(=O)[nH]c(Nc4ccccc4)cc3c2)c1 | 0 | nt | 31* | nt | nt
Cc1ccc(C2(C)NC(=O)N(CC(=O)c3ccc4c(c3)OCCO4)C2=O)cc1 (stereo unspecified) | 30 | -43* | 0 | -4 | 9
CCN(CC)c1ccc2cc(-c3nc(-c4cc(OC)c(OC)c(OC)c4)no3)c(=O)oc2c1 | nt | -29 | 3 | -1 | 153*
O=S(=O)(NCc1ccc2c(c1)OCO2)c1cccc2cccnc12 | 1 | -52* | 1 | 4 | 8
CCN(Cc1nc(-c2ccc(OC)c(OC)c2)no1)C(=O)c1ccc2c(c1)OCO2 | 13 | -2 | -27 | 0 | 5
OC(c1cccc(CN2CCCCC2)c1)c1ncc(-c2cccc(C(F)(F)F)c2)[nH]1 (stereo unspecified) | 1 | nt | -3 | nt | nt
C/C(=N\Nc1nccnc1Cl)c1ccc([N+](=O)[O-])cc1 | -29 | -61* | -16 | -5 | 0
SMILES | D3 antag | D1 antag | D3 ag | D1 PAM | D1 ag
COc1ccc(C(=O)NC(=S)Nc2ccccc2F)cc1 | 0 | -6 | -8 | -3 | 6
Cc1cc(/C=C2\NC(=S)N(C)C2=O)ccc1N1CCCC1 | 15 | -45* | 0 | 7 | 331*
Cc1cccc(NC(=O)c2oc3ccc(S(=O)(=O)N(C)C4CCCCC4)cc3c2C)c1C | nt | 19 | 10 | 0 | 5
COCCCNC(=O)CCCn1c(=O)c2cccn2c2ccccc21 | nt | -1 | 1 | 0 | -1
C=C1CCC[C@]2(C)C[C@H]3OC(=O)C(CN[C@@H](C)c4ccccc4)[C@H]3CC12 (stereo partly specified) | 41 | 29 | 8 | -2 | 36*
O=C(N=c1ccn(-c2nc3ccccc3nc2NS(=O)(=O)c2ccccc2)cc1)c1ccccc1Cl | 3 | 4 | 4 | -4 | 38*
CCN(CC)CCNC(=O)c1ccc(NC(C)=O)cc1 | 17 | -34*! | 0 | -4 | 2
COc1ccc(Br)cc1CN1CCN(C(=O)c2ccco2)CC1 | -61* | 7 | -43 | -7 | 2
C[C@H]1CN(S(=O)(=O)c2c(F)cccc2F)CCN1S(=O)(=O)c1ccc2c(c1)OCCO2 | nt | -8 | nt | 1 | 3
COc1ccc(-c2nc(SCC(=O)NCCCc3ccccc3)n[nH]2)cc1 | nt | -16 | -2 | -3 | 0
Cc1ccc2c(c1)-c1c(c(C(=O)N3CCN(c4cc(Cl)ccc4C)CC3)nn1C)CS2 | nt | 5 | 3 | 1 | 0
CCOc1cccc2sc(N(CCN(C)C)C(=O)c3cc4ccccc4cc3OC)nc12 | -71* | -70* | -15 | 6 | 33*
Cc1ccc(C)c(NC(=O)C(=O)NCCc2csc3nc(-c4ccccc4C)nn23)c1 | nt | 64 | 3 | 5 | 7
Cc1cc(OCCCn2ccnc2)cc(C)c1Cl | 24 | -31* | 5 | -9 | 8
CSc1nc(N2CCN(Cc3ccc4c(c3)OCO4)CC2)c2ccccc2n1 | -64* | 5 | -2 | 1 | 3
COc1cccc(CNC(=O)CCc2c(C)c3ccc(O)c(C)c3oc2=O)c1 | nt | -6 | -14 | -1 | 1
Cc1cc2nc(-c3ccc(NC(=O)C(C)C)cc3)oc2cc1C | 45 | -33* | 3 | -2 | 1
CCCCCCCOC(=O)C[N+](C)(C)CCOC1CC2CCC1(C)C2(C)C (stereo unspecified) | -29 | 42 | -15 | 6 | 131*
Clc1ccc(COc2cccc(CNCc3ccncc3)c2)cc1 | 2 | 3 | 40* | -9 | 10
CCC1=Nc2cc(C(=O)NCCCN3CCOCC3)ccc2Sc2ccccc21 | -12 | 6 | -2 | 1 | 3
Cc1ccccc1-c1nnc(CN2CCC(C)CC2)o1 | ? | 0 | -21 | -2 | 0
Cc1nc(-c2ccc(S(=O)(=O)Nc3cc(Cl)ccc3C)cc2)co1 | nt | -2 | -1 | -4 | 6
CC(C)N1CCc2c(sc(NC(=O)c3ccco3)c2C(N)=O)C1 | -4 | -3 | 1 | -1 | 11
Cc1n[nH]c(=O)c2c1nnn2Cc1ccccc1Cl | 0 | -51* | 6 | -7 | 0
Cc1cccnc1Nc1nc(-c2ccccn2)cs1 | -86* | -7 | -39 | 0 | -1
O=C(CCSCc1cnn(-c2ccccc2)c1-n1cccc1)NCc1ccccc1F | nt | 3 | 11 | -1 | 1

High-throughput results from PubChem.
